From PubChem BioAssay come the findings set out here.

Assay [1] has as its system Human papillomavirus type 1a protein E7 (residues 44-93). The assay can be described thus: HPV1a E7 fragment binders on microarrays, primary screen, biochemical, small-molecule microarray, residues 44-93, 635 nm fluorescence (AID 1108).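 Note: E7 fragment applied at 1 µg/mL in TBST for 1 h at 4 C; score combines spot fluorescence with its signal to noise ratio.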 The note with it: small-molecule microarray binding, fluorescence 635 nm; higher = more signal.
Assay [2] is described as follows: modulators of HCV replicon luciferase signal, primary screen, HCV replication inhibitor project, Huh7 cells, luciferase reporter (AID 1109).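 Note: huh7 hepatoma cells harbouring a luciferase neomycin HCV replicon reporter; luciferase luminescence as measure of HCV replicon replication; test concentration not given here.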 The note with it: 48 h, higher = more signal.
The target of assay [3] is Left-right determination factor 2 (Homo sapiens) (UniProt O00292). The assay can be described thus: LEFTY2 binders on small-molecule microarrays, primary screen, biochemical, small-molecule microarray, 635 nm fluorescence scan (AID 1110). The note with it: LEFTY2 binding, higher = more signal.
Assay [4] concerns the target Calmodulin-1 (Homo sapiens) (UniProt P0DP23). The assay can be described thus: CALM1 binders on microarrays, EGTA buffer, profiling panel, biochemical, small-molecule microarray, Cy5-labelled CALM1 (AID 1111).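 Note: labelled calmodulin applied in Tris saline Tween buffer holding calcium plus EGTA and DTT.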 The note with it: Cy5-CALM1 binding fluorescence, higher = more signal.
For assay [5] the target is unchanged. The assay can be described thus: calcium-bound CALM1 binders on microarrays, profiling panel, artefact control for SMM control-protein annotation, biochemical, small-molecule microarray, Cy5-labelled CALM1, plus calcium (AID 1112).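 Note: score merges spot fluorescence with signal to noise from triplicate slides.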 The note with it: Cy5-CALM1 binding fluorescence, higher = more signal.
A short description of assay [6]: small-molecule microarray binders of probe aWnt5a, primary screen, biochemical, biotinylated probe, 635/667 nm fluorescence (AID 1113).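 Note: score merges 667 nm fluorescence intensity with signal-to-noise per printed feature.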 The note with it: higher = more signal.
A short description of assay [7]: small-molecule microarray binders of probe aShh, primary screen, biochemical, biotinylated probe, 635/667 nm fluorescence (AID 1114).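 Note: probe is biotin-labelled aShh protein from a stem cell growth factor screen; measures binding of labelled protein to compounds printed on the slide; score merges feature fluorescence at 667 nm with signal-to-noise.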 The note with it: higher = more signal.
Assay [8] in a line: small-molecule microarray binders of probe aNog, primary screen, biochemical, biotinylated probe, 635/667 nm fluorescence (AID 1115).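 Note: probe is biotinylated aNog protein used at 0.15 µg/mL for 1 h at 4 C; z-score combines 667 nm fluorescence of each spot with its signal to noise.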 The note with it: higher = more signal.
Assay [9] has as its target Torsin-1A-interacting protein 1 (Homo sapiens) (UniProt Q5JTV8). The assay can be described thus: LAP1 binders from COS7 cell lysate, primary screen, small-molecule microarray, 635/667 nm fluorescence (AID 1116). The note with it: COS7-hLAP1 lysate binding, 635 nm fluorescence, higher = more signal.
Assay [10] has as its target Alpha-bungarotoxin (Bungarus multicinctus) (UniProt P60615). The assay can be described thus: alpha-bungarotoxin binders on microarray, profiling panel, artefact control for SMM control protein annotation, biochemical, small-molecule microarray, Alexa647 label, 635/667 nm fluorescence (AID 1117). The note with it: alpha-BTX-A647 binding fluorescence, higher = more signal.

In a further assay the target is Albumin (Bos taurus) (UniProt P02769). The assay can be described thus: bovine serum albumin binders on microarray, profiling panel, artefact control for SMM control protein annotation, biochemical, small-molecule microarray, Alexa647 label, 635/667 nm fluorescence (AID 1118).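 Note: score merges 667 nm emission intensity and signal-to-noise per printed compound spot.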 The note with it: BSA-A647 binding, fluorescence 635 nm, higher = more signal.
Assay [11] can be described thus: small-molecule microarray binders of probe aXIP, primary screen, biochemical, NeuroSMM set, 635/667 nm fluorescence (AID 1119).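 Note: probe is the protein aXip251-270 applied at 1 µg/mL to compound-printed slides; binding of probe to printed compounds measured as 667 nm fluorescence plus signal to noise.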 The note with it: higher = more signal, called active from +8 up or from −8 down.
Assay [12] is described as follows: small-molecule binders of probe aNOTCH3, primary screen, biochemical, small-molecule microarray, 635/667 nm fluorescence (AID 1120).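 Note: probe is a biotin-tagged antibody raised against NOTCH3 rather than NOTCH3 protein; score merges spot fluorescence near 667 nm with spot signal to noise.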 The note with it: higher = more signal.
Assay [13] is described as follows: small-molecule binders of probe aNOTCH2, primary screen, biochemical, small-molecule microarray, 635/667 nm fluorescence (AID 1121).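 Note: score merges feature fluorescence read at 667 nm with its signal to noise.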 The note with it: higher = more signal.
Assay [14] addresses Carbonic anhydrase 2 (Homo sapiens) (UniProt P00918). The assay can be described thus: CAII small-molecule binders, profiling panel, biochemical, small-molecule microarray, Alexa647-labelled CAII (AID 1122). The note with it: CAII-A647 binding fluorescence, higher = more signal.
A short description of assay [15]: COS7 lysate on small-molecule microarray, probe aHis, 635 nm (AID 1123).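 Note: z-score combines 667nm fluorescence intensity with signal-to-noise per printed compound spot.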 The note with it: COS7 cell lysate, fluorescence, higher = more signal.
The nature of assay [16]: compound binding in COS7 lysate, probe aLAP1, primary screen, cell lysate, small-molecule microarray (AID 1124).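 Note: lysate comes from COS7 cells expressing LAP1 and is applied at 0.3 µg/mL; score merges spot fluorescence near 667 nm with signal-to-noise over triplicate slides.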 The note with it: probe aLAP1, fluorescence, higher = more signal.
The subject of a further assay is Sam68 (KHDRBS1). The assay can be described thus: Sam68 small-molecule binders, primary screen, biochemical, small-molecule microarray, 635 nm fluorescence (AID 1125).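 Note: score merges 667 nm channel intensity with signal to noise over triplicate slides.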 The note with it: small-molecule microarray binding, higher = more signal.
Assay [17] relates to Chordin-like protein 2 (CHRDL2). The assay can be described thus: CHRDL2 small-molecule binders, primary screen, biochemical, small-molecule microarray, 635 nm fluorescence (AID 1126).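 Note: printed compound slides probed with Chrdl2 protein at 4 µg/mL for 1 h at 4 C; score merges 667 nm emission intensity with signal to noise over three replicate slides.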 The note with it: small-molecule microarray binding, fluorescence 635 nm; higher = more signal.
The target in assay [18] is Concanavalin-A (Canavalia ensiformis) (UniProt P02866). The assay can be described thus: ConA small-molecule binders, primary screen, artefact control for SMM control protein annotation, biochemical, small-molecule microarray, Alexa647 label, 635 nm (AID 1127).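 Note: z combines 667 nm emission intensity with signal-to-noise across three replicate slides.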 The note with it: ConA-A647 binding fluorescence, higher = more signal.

Activity calls are given as the source filed them.

Sequence of Alpha-bungarotoxin (Bungarus multicinctus) (P60615 whole entry, looked up): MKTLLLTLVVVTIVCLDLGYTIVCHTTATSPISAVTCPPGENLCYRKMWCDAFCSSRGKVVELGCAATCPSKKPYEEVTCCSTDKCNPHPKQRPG
Sequence of Left-right determination factor 2 (Homo sapiens) (O00292 whole entry, looked up): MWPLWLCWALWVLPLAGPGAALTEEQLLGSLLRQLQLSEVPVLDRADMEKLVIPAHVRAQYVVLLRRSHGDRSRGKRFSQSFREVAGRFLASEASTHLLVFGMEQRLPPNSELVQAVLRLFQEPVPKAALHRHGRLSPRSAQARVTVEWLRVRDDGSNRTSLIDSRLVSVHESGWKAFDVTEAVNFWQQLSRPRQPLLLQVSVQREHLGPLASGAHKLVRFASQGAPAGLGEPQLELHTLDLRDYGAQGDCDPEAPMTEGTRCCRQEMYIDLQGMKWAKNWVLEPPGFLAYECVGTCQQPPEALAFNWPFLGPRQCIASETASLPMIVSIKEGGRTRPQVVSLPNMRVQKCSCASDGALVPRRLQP
Sequence of Concanavalin-A (Canavalia ensiformis) (P02866 whole entry, looked up): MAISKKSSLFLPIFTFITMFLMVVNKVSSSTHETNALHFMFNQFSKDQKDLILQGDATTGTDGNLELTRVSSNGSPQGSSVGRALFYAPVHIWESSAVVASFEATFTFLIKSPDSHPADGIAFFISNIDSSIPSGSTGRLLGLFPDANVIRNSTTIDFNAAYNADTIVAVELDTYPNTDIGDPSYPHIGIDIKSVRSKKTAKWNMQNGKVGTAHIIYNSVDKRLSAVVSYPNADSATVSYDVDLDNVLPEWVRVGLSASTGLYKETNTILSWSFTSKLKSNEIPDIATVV
Sequence of Albumin (Bos taurus) (P02769 whole entry, looked up): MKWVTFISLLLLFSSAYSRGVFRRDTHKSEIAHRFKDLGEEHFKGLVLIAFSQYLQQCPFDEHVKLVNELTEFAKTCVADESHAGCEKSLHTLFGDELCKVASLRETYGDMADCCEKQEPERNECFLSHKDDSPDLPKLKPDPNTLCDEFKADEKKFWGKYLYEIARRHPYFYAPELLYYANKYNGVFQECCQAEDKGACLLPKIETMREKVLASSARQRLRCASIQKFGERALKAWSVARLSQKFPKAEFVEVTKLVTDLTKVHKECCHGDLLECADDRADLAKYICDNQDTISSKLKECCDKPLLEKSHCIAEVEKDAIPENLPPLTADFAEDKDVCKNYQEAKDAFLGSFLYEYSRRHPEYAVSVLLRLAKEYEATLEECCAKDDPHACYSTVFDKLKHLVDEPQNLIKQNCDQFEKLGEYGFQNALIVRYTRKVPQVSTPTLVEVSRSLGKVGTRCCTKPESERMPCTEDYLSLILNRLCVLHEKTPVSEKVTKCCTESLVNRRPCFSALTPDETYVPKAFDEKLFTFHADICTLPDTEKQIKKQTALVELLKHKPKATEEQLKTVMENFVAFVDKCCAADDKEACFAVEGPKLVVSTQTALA
Sequence of Torsin-1A-interacting protein 1 (Homo sapiens) (Q5JTV8 whole entry, looked up): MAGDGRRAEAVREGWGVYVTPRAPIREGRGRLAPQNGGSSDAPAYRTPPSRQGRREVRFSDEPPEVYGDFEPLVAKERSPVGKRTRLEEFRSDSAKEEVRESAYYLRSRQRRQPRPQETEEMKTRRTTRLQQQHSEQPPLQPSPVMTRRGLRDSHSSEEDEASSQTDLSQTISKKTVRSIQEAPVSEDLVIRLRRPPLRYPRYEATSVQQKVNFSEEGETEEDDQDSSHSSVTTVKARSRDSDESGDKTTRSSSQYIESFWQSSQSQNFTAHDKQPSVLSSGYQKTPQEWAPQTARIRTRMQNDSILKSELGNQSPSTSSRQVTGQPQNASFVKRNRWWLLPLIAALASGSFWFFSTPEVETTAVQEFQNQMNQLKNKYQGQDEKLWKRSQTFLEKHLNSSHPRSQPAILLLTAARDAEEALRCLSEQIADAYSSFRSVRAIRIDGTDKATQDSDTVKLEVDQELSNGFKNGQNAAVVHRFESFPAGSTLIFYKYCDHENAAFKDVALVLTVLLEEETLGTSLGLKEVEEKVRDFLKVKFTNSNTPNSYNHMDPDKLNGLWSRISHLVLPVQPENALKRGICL

With `N#Cc1ccc(NN2C(C(O)c3ccccc3)C=CC3C(=O)N(c4ccccc4)C(=O)C32)cc1` (stereo not given), the composite z-score in assay [1] was 0.117; in [3] it was -0.135; in assay [4], -0.0722; in [5], -0.162; in [6] it was 0.0797; in [7], -0.102. Besides, the composite z-score was 0.642 in assay [8]; -0.113 in assay [9]; 0.153 in assay [10]; 0.801 with Albumin (Bos taurus); 0.222 in [12]; 0.0288 in assay [13]. In addition, the composite z-score in assay [14] was 0.809; in assay [15], 1.97; in assay [16] it was 0.191; in the assay with Sam68 (KHDRBS1), 0.0437; in [17], -0.605; in assay [18] it was -0.0029. In addition, in assay [2], the z-score is 0.335. Also, the composite Z-score in assay [11] was 0.151 (inactive).
On to `CCC[C@@H]1C[C@@]1(CCC)[C@@H](NC(=O)c1ccco1)c1ccc(Cl)cc1`, for which the composite z-score is -1.06 in assay [1]; -0.936 in assay [3]; -0.177 in [4]; 0.0344 in [5]; -0.252 in [6]; 0.254 in assay [7]. The composite z-score in [8] is 0.756; in assay [9], -0.678; in assay [10] it was -0.0776; with Albumin (Bos taurus), -0.638; in [12], -0.173; in [13] it was -0.0324. Moreover, the composite z-score is -0.464 in assay [14]; -0.241 in assay [15]; -0.0117 in assay [16]; -1.48 in the assay with Sam68 (KHDRBS1); -0.493 in [17]; -0.517 in assay [18]. The same compound came in with a z-score in assay [2] of -0.49. Further, the composite Z-score in assay [11] was -0.392 (inactive).
In the case of `C=C(COC)C(=O)CC[C@H](OC(=O)c1ccccc1-c1ccccc1C(=O)O)c1ccc(CO)o1`, the composite z-score in assay [1] was 0.544; in assay [3], 0.27; in assay [4], -0.271; in assay [5], -0.564; in [6], -0.128; in [7], -0.0553. Further, the composite z-score in assay [8] was -0.137; in assay [9] it was 0.77; in assay [10], 0.239; with Albumin (Bos taurus), -0.701; in [12] it was -0.203; in assay [13], -0.14. Moreover, the composite z-score is 0.365 in assay [14]; -0.264 in [15]; 0.134 in assay [16]; 0.807 in the assay with Sam68 (KHDRBS1); 0.55 in assay [17]; 0.332 in assay [18]. Besides, the z-score in [2] was -0.115. Further, the composite Z-score in [11] is 0.403 (inactive).
Regarding `CN(C)C(=O)[C@@]1(CCC(=O)OC(C)(C)C)COC(c2ccc(OCCCO)cc2)=N1`, the composite z-score in [1] is 1.08; in [3] it was -1.04; in [4], 0.38; in assay [5], 0.816; in assay [6], -0.127; in assay [7] it was 0.261. Further, the composite z-score in assay [8] was 1.52; in assay [9] it was 1.54; in assay [10] it was 0.728; with Albumin (Bos taurus), 0.655; in assay [12], -0.119; in [13], -0.0508. In addition, the composite z-score in [14] is 0.841; in assay [15] it was 3.29; in assay [16], 0.723; in the assay on Sam68 (KHDRBS1), 0.502; in assay [17], -1.46; in assay [18], 0.673. In assay [2], this compound had a z-score of -0.594. Further, the composite Z-score in [11] was 0.142 (inactive).
With `COCCOC(=O)N1C(=O)[C@@]2(c3cc(C#CC4(O)CCCCCC4)ccc31)[C@H](C(=O)N1CCN(c3ncccn3)CC1)[C@H]1C(=O)O[C@H](c3ccccc3)[C@H](c3ccccc3)N1[C@@H]2c1ccc(O)cc1`, the composite z-score in assay [1] is 0.958; in [3] it was -0.28; in [4] it was 1.56; in assay [5], 1.05; in assay [6] it was 0.0633; in [7] it was 0.128. Besides, the composite z-score in [8] was -0.261; in [9], 1.53; in assay [10] it was 1.61; in the assay with Albumin (Bos taurus), 0.886; in assay [12] it was -0.0006; in [13], -0.0795. Further, the composite z-score in assay [14] was 0.35; in [15], 1.12; in assay [16] it was 0.73; with Sam68 (KHDRBS1) it was 1.22; in assay [17] it was -0.35; in [18], 1.11. This compound also yielded a z-score in [2] of -1.69. Besides, in assay [11], the composite Z-score is 0.528 (inactive).
Take `COC(=O)[C@@]1(Cc2ccc(F)cc2)[C@H]2c3cc(C(=O)N(C)C)n(CCSCCO)c3C[C@H]2CN1C(=O)c1ccccc1`: the composite z-score is 0.0689 in assay [1]; -0.293 in assay [3]; 2.32 in assay [4]; 0.559 in assay [5]; -0.0977 in assay [6]; 0.123 in assay [7]. Moreover, the composite z-score is 1.6 in assay [8]; 0.51 in assay [9]; 0.224 in [10]; 1.04 with Albumin (Bos taurus); 0.0179 in [12]; -0.0568 in assay [13]. The composite z-score in [14] was 0.726; in [15], 2.15; in [16] it was 0.96; in the assay on Sam68 (KHDRBS1), 0.584; in [17], 0.191; in assay [18], -0.103. Moreover, the z-score in assay [2] was -0.663. In addition, in [11], the composite Z-score is 0.116 (inactive).
